Source: PubChem BioAssay (Tox21)
Values joined by “and” are separate entries in the source; they are usually repeats but may differ in a detail not shown here. Equal values may be shown once. Records with an inconclusive call do not appear. Entries that show only a call come without a potency. Some structures have more than one record in an assay (separate samples or runs), and their calls can disagree. Active and inactive are the calls of the source. Unless noted, calls follow the shape of the dose curve; as a rule, active = well fitted curve in the direction sought with a large enough effect in the repeat runs; inconclusive = weak or mixed curves; inactive = no such curve, though single readings can be large; an effect the other way counts as inactive or inconclusive.

Columns and labels:
[1] = qHTS assay to identify aromatase inhibitors - cell viability counter screen (AID 743084); conditions: MCF-7 aro ERE viability, CellTiter-Fluor, 24 h; series mostly up to 70.3 µM;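 also: cells stimulated with testosterone during compound exposure; nearly all actives have a fitted effect of over 55% in size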
[2] = target: Aryl hydrocarbon receptor (Homo sapiens) (UniProt P35869); experiment: qHTS assay to identify small molecule that activate the aryl hydrocarbon receptor (AhR) signaling pathway (AID 743085); conditions: HepG2 AhR-luc (HG2L7.5c1), luciferase, 24 h; series mostly up to 70.3 µM; also: nearly all actives have a fitted effect of over 15% in size;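 as to activation: HG2L7.5c1 human HepG2 liver cells with stably integrated DRE-driven firefly reporter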
Outline: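 24 h compound exposure, 37C, HepG2-derived HG2L7.5c1 cells with DRE-responsive luciferase. Readouts: fluorescence viability, then luminescence at room temperature after 30 min.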

[3] = target: Peroxisome proliferator-activated receptor gamma (Homo sapiens) (UniProt P37231); experiment: qHTS assay to identify small molecule agonists of the peroxisome proliferator-activated receptor gamma (PPARg) signaling pathway (AID 743094; active = well fitted activation curve with a large enough effect in the signal ratio in the repeat runs, not every such curve was filed as active; the % refers to the signal ratio); conditions: HEK293H PPARg-UAS-bla, beta-lactamase FRET ratio, 17 h; series mostly up to 57 µM
Outline: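 Compounds dissolved in DMSO were added to PPARg UAS-bla HEK293H cells for 17 h at 37C, and reporter expression was quantified by fluorescence intensity after 1 h with LiveBLAzer B/G FRET substrate.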

[4] = qHTS assay to identify small molecule antagonists of the peroxisome proliferator-activated receptor gamma (PPARg) signaling pathway - cell viability counter screen (AID 743194); conditions: PPARg-bla HEK293H viability, CellTiter-Glo luminescence, 17 h; Potency: co-treated with 50 nM rosiglitazone unless noted; series mostly up to 62.6 µM; also: nearly all actives have a fitted effect of over 55% in size
Outline: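 PPARg-UAS-bla HEK293H cells were plated, rested 5 h at 37 C, then treated with compounds plus rosiglitazone (50 nM final) for 17 h at 37 C; viability was then read by CellTiter-Glo luminescence after 30 min at room temperature.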

[5] = qHTS assay for small molecule agonists of the antioxidant response element (ARE) signaling pathway - cell viability counter screen (AID 743203; calls by dose curve; also: nearly all actives have a fitted effect of over 55% in size); conditions: ARE-bla HepG2 viability, CellTiter-Glo luminescence, 16 h; series mostly up to 73.3 µM
Outline: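 Following 16 hrs of compound treatment at 37C, HepG2 cells with an ARE-controlled beta-lactamase gene were lysed with CellTiter-Glo. Luminescence was read after 30 min at room temperature.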

[6] = qHTS assay for small molecule activators of the heat shock response signaling pathway - cell viability counter screen (AID 743209); conditions: HSE-bla HeLa viability, CellTiter-Glo luminescence, 5 h; series mostly up to 62.6 µM; also: nearly all actives have a fitted effect of over 50% in size
Outline: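 Readout: CellTiter-Glo luminescence, 30 min at room temperature. System: HSE-bla HeLa cells, 1500/well, plated overnight. Treatment: compounds in DMSO, 5 h at 37 C.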

[7] = qHTS assay for small molecule activators of the heat shock response signaling pathway (AID 743210; active = well fitted activation curve with a large enough effect in the signal ratio in the repeat runs, with a control signal flat, not every such curve was filed as active; the % refers to the signal ratio;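 as to activation: HeLa cells with beta-lactamase reporter driven by heat shock elements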); conditions: HeLa HSE-bla reporter, beta-lactamase ratio, 5 h; series mostly up to 62.6 µM
Outline: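 Reporter gene assay: HeLa cells stably bearing an HSE-bla construct, compound treatment 5 h at 37 C, LiveBLAzer substrate 2.5 h at RT, fluorescence intensity.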

[8] = qHTS assay to identify small molecule that activate the aryl hydrocarbon receptor (AhR) signaling pathway - cell viability counter screen (AID 743086); conditions: HepG2-AhR-luc viability, CellTiter-Fluor, 24 h; series mostly up to 70.3 µM; also: nearly all actives have a fitted effect of over 45% in size
Outline: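 HepG2-AhR-luc (HG2L7.5c1) cells, 4000/well, were preincubated 5 h at 37C, exposed to compound in qHTS format for 24 hr at 37C, then given CellTiter-Fluor for 30 min; viability was read as fluorescence in the reporter wells.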

[9] = qHTS assay for small molecule agonists of the antioxidant response element (ARE) signaling pathway (AID 743202; active = well fitted activation curve with a large enough effect in the signal ratio in the repeat runs, not every such curve was filed as active; the % refers to the signal ratio); conditions: HepG2 ARE-bla reporter, beta-lactamase FRET, 16 h; series mostly up to 73.3 µM
Outline: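 Compounds delivered in DMSO to ARE-bla HepG2 cells (2,000 cells/well, pre-incubated 5 h) and left 16 h at 37 C. LiveBLAzer B/G FRET substrate then added for 2 h at RT before fluorescence reading.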
Potency is read from the fitted curve at half-maximal effect.

Sequence of Peroxisome proliferator-activated receptor gamma (Homo sapiens) (P37231 whole entry, looked up): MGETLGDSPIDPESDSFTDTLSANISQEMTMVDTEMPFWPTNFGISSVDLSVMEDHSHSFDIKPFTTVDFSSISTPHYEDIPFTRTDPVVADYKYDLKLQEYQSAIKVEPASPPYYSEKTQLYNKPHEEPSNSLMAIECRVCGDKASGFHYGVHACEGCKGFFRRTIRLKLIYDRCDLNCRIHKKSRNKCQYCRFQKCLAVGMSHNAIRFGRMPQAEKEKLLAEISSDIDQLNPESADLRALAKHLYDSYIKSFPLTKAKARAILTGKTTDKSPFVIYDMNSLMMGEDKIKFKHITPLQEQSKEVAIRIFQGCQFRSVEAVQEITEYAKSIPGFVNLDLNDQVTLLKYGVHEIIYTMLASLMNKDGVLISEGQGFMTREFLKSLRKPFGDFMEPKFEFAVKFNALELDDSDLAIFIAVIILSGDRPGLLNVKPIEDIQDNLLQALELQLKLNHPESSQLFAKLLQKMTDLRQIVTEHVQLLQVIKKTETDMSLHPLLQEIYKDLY
Sequence of Aryl hydrocarbon receptor (Homo sapiens) (P35869 whole entry, looked up): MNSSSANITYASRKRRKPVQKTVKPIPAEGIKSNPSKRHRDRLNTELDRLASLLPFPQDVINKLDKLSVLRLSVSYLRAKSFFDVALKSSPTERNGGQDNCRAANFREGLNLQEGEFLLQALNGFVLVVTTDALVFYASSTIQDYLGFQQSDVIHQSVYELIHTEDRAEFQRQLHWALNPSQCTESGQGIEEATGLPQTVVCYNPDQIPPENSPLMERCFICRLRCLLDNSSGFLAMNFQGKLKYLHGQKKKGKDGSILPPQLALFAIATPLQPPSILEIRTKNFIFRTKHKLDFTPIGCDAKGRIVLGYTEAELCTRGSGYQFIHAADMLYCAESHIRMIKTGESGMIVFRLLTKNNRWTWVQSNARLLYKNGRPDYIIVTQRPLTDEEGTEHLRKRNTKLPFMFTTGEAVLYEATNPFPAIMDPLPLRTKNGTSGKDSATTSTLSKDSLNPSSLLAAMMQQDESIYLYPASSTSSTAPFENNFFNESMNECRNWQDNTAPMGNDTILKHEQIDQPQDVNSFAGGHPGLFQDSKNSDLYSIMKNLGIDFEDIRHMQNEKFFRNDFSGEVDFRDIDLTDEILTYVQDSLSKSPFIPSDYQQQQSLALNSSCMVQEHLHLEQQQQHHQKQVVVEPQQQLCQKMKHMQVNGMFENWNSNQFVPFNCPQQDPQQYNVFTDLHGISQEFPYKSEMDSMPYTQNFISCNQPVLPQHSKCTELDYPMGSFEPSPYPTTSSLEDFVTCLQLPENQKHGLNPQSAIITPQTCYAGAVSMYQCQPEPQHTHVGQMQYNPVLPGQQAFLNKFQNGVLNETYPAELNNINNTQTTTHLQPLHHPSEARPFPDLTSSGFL

CC(C)OS(C)(=O)=O
Potency [1]: inactive | Potency [2]: inactive | Potency [3]: inactive | Potency [4]: inactive | Potency [5]: inactive | Potency [6]: inactive | Potency [7]: inactive

CCCN(CCC)CCc1c[nH]c2ccccc12
Potency [1]: inactive | Potency [2]: inactive | Potency [4]: inactive | Potency [5]: inactive | Potency [6]: inactive

CC(C)CC(C)(c1ccc(O)cc1)c1ccc(O)cc1
Potency [1]: 61.3 µM (active) | Potency [2]: inactive | Potency [4]: 61.7 µM (active) | Potency [5]: 54.5 µM (active) | Potency [6]: 55.1 µM (active)

[Hg+2].[I-].[I-]
Potency [1]: 6.86 µM (active) | Potency [2]: inactive | Potency [4]: 8.71 µM (active) | Potency [5]: 9.69 µM (active) | Potency [6]: 27.5 µM (active)

Oc1ccc(C2(c3ccc(O)cc3)CCCCC2)cc1
Potency [1]: 25.9 µM (active) | Potency [2]: inactive | Potency [4]: 41.3 µM (active)

CCCCCCCCCCCCCCCC[N+](C)(C)C
Potency [1]: 29.5 µM (active) and 68.6 µM (active) | Potency [2]: inactive | Potency [4]: 18.8 µM (active) and 29.8 µM (active) | Potency [5]: 29.5 µM (active) and 24.3 µM (active) and 29.8 µM (active) | Potency [6]: 21.1 µM (active) and 43.6 µM (active)

C[C@@H]1O[C@@H](O[C@H]2C[C@@H](O)[C@]3(CO)[C@H]4[C@H](O)C[C@]5(C)[C@@H](C6=CC(=O)OC6)CC[C@]5(O)[C@@H]4CC[C@]3(O)C2)[C@H](O)[C@H](O)[C@H]1O
Potency [1]: inactive | Potency [2]: inactive | Potency [4]: 13.1 nM (active) and 119 nM (active) | Potency [5]: 6.5 nM (active) and 133 nM (active) | Potency [6]: 20.8 nM (active) and 266 nM (active) | Potency [7]: inactive

CCCN(CC)CC1COC2(CCC(C(C)(C)C)CC2)O1 (stereo unspecified)
Potency [1]: inactive | Potency [2]: inactive | Potency [4]: inactive | Potency [5]: inactive | Potency [6]: inactive | Potency [7]: inactive

CC(=O)[O-].CC(=O)[O-].O.O.[Cd+2]
Potency [1]: 42.7 µM (active) | Potency [2]: inactive | Potency [4]: 0.682 µM (active) | Potency [5]: 0.214 µM (active)

CC(=O)Nc1ccc2c(c1)Cc1ccccc1-2
Potency [1]: inactive | Potency [2]: 55.3 µM (active) | Potency [3]: inactive | Potency [4]: inactive | Potency [5]: inactive | Potency [6]: inactive | Potency [7]: inactive

C1CCC2CCCCC2C1 (stereo unspecified)
Potency [1]: inactive | Potency [2]: inactive | Potency [4]: inactive | Potency [5]: inactive | Potency [6]: inactive | Potency [7]: inactive

CCCCCCCCc1ccc(O)cc1
Potency [1]: 21.8 µM (active) | Potency [2]: inactive | Potency [8]: inactive | Potency [6]: 42.3 µM (active)

S=C=Nc1cccc2ccccc12
Potency [1]: 30.3 µM (active) | Potency [2]: 13.5 µM (active) | Potency [4]: inactive | Potency [5]: 15.2 µM (active)

O=[N+]([O-])c1cc(C(F)(F)F)c(Cl)c([N+](=O)[O-])c1Cl
Potency [1]: 3.06 µM (active) | Potency [2]: inactive | Potency [4]: 2.45 µM (active) | Potency [5]: 1.72 µM (active) | Potency [6]: 2.19 µM (active)

CCC(C)(C)C(=O)OC1=C(c2ccc(Cl)cc2Cl)C(=O)OC12CCCCC2
Potency [1]: inactive | Potency [2]: inactive | Potency [3]: 1.74 µM (active) | Potency [5]: 30.6 µM (active) | Potency [6]: 54.9 µM (active)

ClC1=C(Cl)[C@]2(Cl)[C@H]3[C@H]([C@H]4C=C[C@H]3C4)[C@@]1(Cl)C2(Cl)Cl
Potency [1]: inactive | Potency [2]: inactive | Potency [8]: inactive | Potency [5]: inactive | Potency [6]: inactive | Potency [7]: inactive

ClCc1ccc(Cl)cc1Cl
Potency [1]: inactive | Potency [2]: inactive | Potency [8]: inactive | Potency [5]: inactive | Potency [6]: inactive | Potency [7]: inactive

CCCCCCCCCCCCCCCC[n+]1ccccc1
Potency [1]: 32 µM (active) and 54.5 µM (active) and 60.3 µM (active) | Potency [2]: inactive | Potency [4]: 26.6 µM (active) [middle of 4 runs] | Potency [5]: 26.9 µM (active) [middle of 4 runs] | Potency [6]: 28.8 µM (active) and 24.5 µM (active) and 48.3 µM (active)

CN(C)c1ccc(N=Nc2ccccc2)cc1
Potency [1]: 54.5 µM (active) | Potency [2]: 27.3 µM (active) | Potency [4]: inactive | Potency [9]: 8.64 µM (active) | Potency [5]: inactive | Potency [6]: inactive

CCCOCC(=Nc1ccc(Cl)cc1C(F)(F)F)n1ccnc1
Potency [1]: 12.2 µM (active) | Potency [2]: inactive | Potency [4]: 11 µM (active) | Potency [5]: 13.7 µM (active) | Potency [6]: 12.3 µM (active)

CCOC(=O)OC1=C(c2cc(C)ccc2C)C(=O)NC12CCC(OC)CC2 (stereo unspecified)
Potency [1]: inactive | Potency [2]: inactive | Potency [3]: inactive | Potency [5]: inactive | Potency [6]: inactive | Potency [7]: inactive

N#CCCC(Br)(C#N)CBr (stereo unspecified)
Potency [1]: 27.3 µM (active) | Potency [2]: inactive | Potency [8]: inactive | Potency [6]: 49 µM (active)

CC(C)Oc1cccc(NC(=O)c2ccccc2C(F)(F)F)c1
Potency [1]: inactive | Potency [2]: 9.97 µM (active) | Potency [3]: inactive | Potency [5]: inactive | Potency [7]: inactive

CC(C)OC(=O)C(O)(c1ccc(Cl)cc1)c1ccc(Cl)cc1
Potency [1]: inactive | Potency [2]: inactive | Potency [8]: inactive | Potency [5]: inactive | Potency [6]: inactive | Potency [7]: inactive

Oc1ccc(C(c2ccc(O)cc2)(C(F)(F)F)C(F)(F)F)cc1
Potency [1]: 60.8 µM (active) | Potency [2]: 6.86 µM (active) | Potency [4]: 43.6 µM (active) | Potency [5]: inactive and 43.3 µM (active) | Potency [6]: inactive | Potency [7]: inactive

CCC(C)c1cc([N+](=O)[O-])cc([N+](=O)[O-])c1OC(=O)C=C(C)C (stereo unspecified)
Potency [1]: 24.3 µM (active) | Potency [2]: inactive | Potency [4]: 54.9 µM (active) | Potency [5]: 27.3 µM (active) | Potency [6]: inactive

CCN(CC)C(=S)[S-].CCN(CC)C(=S)[S-].[Zn+2]
Potency [1]: 0.096 µM (active) | Potency [2]: inactive | Potency [4]: 2.17 µM (active) | Potency [5]: 3.82 µM (active)

CN(C)C1CSSSC1
Potency [1]: inactive | Potency [2]: inactive | Potency [3]: inactive | Potency [4]: inactive | Potency [5]: inactive | Potency [6]: inactive | Potency [7]: inactive

N#CNC#N
Potency [1]: inactive | Potency [2]: inactive | Potency [4]: inactive | Potency [5]: inactive | Potency [6]: inactive | Potency [7]: inactive

O=C(O)c1cc[c]([Hg][Cl])cc1
Potency [1]: 61.1 µM (active) | Potency [2]: inactive | Potency [4]: 38.9 µM (active) | Potency [5]: 54.5 µM (active)

CN(C)CCc1c[nH]c2ccc(O)cc12
Potency [1]: inactive | Potency [2]: inactive | Potency [4]: inactive | Potency [5]: inactive | Potency [6]: inactive | Potency [7]: 59.7 µM (active)

Cc1cc(C)cc(OP(=O)(Oc2cc(C)cc(C)c2)Oc2cc(C)cc(C)c2)c1
Potency [1]: inactive | Potency [2]: 9.84 µM (active) | Potency [4]: inactive | Potency [5]: inactive | Potency [6]: inactive | Potency [7]: inactive

O=[N+]([O-])c1ccc(Oc2ccc(C(F)(F)F)cc2[N+](=O)[O-])cc1
Potency [1]: inactive | Potency [2]: 30.6 µM (active) | Potency [3]: inactive | Potency [4]: inactive | Potency [5]: inactive | Potency [6]: inactive | Potency [7]: inactive

Clc1ccc(-c2ccc(Cl)c(Cl)c2Cl)c(Cl)c1Cl
Potency [1]: inactive | Potency [2]: inactive | Potency [8]: inactive | Potency [6]: inactive

Oc1cc(Cl)c(Cl)c(Cl)c1
Potency [2]: inactive | Potency [8]: inactive | Potency [4]: 13.1 µM (active)

CC(C)CC(C)Nc1ccc(Nc2ccccc2)cc1 (stereo unspecified)
Potency [1]: 47.7 µM (active) | Potency [8]: 67.4 µM (active) | Potency [4]: 42.9 µM (active) | Potency [6]: 54 µM (active)

O=C(CCl)Nc1ccccc1
Potency [1]: 27.3 µM (active) | Potency [8]: 61.1 µM (active) | Potency [4]: 15.5 µM (active) | Potency [9]: 4.33 µM (active) | Potency [6]: 43.6 µM (active)

ClC(Cl)=C(c1ccc(Cl)cc1)c1ccc(Cl)cc1
Potency [1]: inactive | Potency [2]: inactive | Potency [4]: inactive | Potency [6]: 50.2 µM (active) and 17.4 µM (active)

C=CCC1=C(C)C(OC(=O)C2C(C=C(C)C)C2(C)C)CC1=O (stereo unspecified)
Potency [1]: 25.8 µM (active) | Potency [4]: 58.3 µM (active) | Potency [5]: 51.5 µM (active) | Potency [6]: 46.3 µM (active)

O=c1[nH]c2ccccc2n1CCCN1CCC(n2c(=O)[nH]c3cc(Cl)ccc32)CC1
Potency [1]: inactive | Potency [4]: inactive | Potency [5]: inactive | Potency [6]: inactive | Potency [7]: inactive
